Assay outcomes (PubChem)
This is a sample that favours compounds with a hit; in the whole collection about 19% have one here.
BCR signal inh = chronic active BCR signaling inhibition. AID 493014. ABC-DLBCL IkBa-CBG/CBR reporter, luminescence ratio, 4 h. 340,000 compounds, 0.05% hits. Potency, µM (top dose mostly 46.1 µM), inactives show at the highest dose activity change, negative = inhibition, hits mostly inhibitors; active = well fitted inhibition curve with a large enough effect in the signal ratio, with a control signal flat, not every such curve was filed as active; inconclusive = small, poorly fitted or top-dose-only effect, or effect the other way, or a change in a side signal; the % refers to the signal ratio;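 note: potency is the fitted concentration of half-maximal effect; plate controls were basal doxycycline-induced cells for no effect and cells given 10 µM MG132 for full effect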
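TMD8 human ABC-DLBCL cells with doxycycline-inducible IκBα–green luciferase fusion and unfused red luciferase, in 0.5% FBS medium; compounds up to 46 uM, 4 h at 37C. Green/red luminescence ratio, filter-overlap corrected, fitted to concentration-response curves.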
MCF10A rereplic = inducers of DNA re-replication in MCF 10A breast cells. MCF 10A DNA re-replication, Hoechst nuclear intensity, 48 h. Potency, µM (series often up to 46.1 µM), inactives show at the highest dose activity, positive = re-replication, most hits filed as activators. 350,000 compounds, 2.9% hits. AID 624296; note: potency is the fitted concentration of half-maximal effect; % of control where 0% means no effect; nearly all actives have a fitted effect of over 50% in size
DT40 TDP1 no CPT = qHTS for Inhibitors of human tyrosyl-DNA phosphodiesterase 1 (TDP1): qHTS in cells in absence of CPT; DT40 Tdp1-/- hTDP1 cells, no CPT, ATP luminescence, 48 h; Potency, µM (series often up to 46.2 µM), for inactives: at the highest dose activity change, negative = growth inhibition, usual class: inhibitors; 420,000 compounds, 15% hits; AID 686978, 2013; note: potency is the fitted concentration of half-maximal effect; % is set by controls: 0 for no effect and ±100 for the full control effect; nearly all actives have a fitted effect of over 55% in size
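A cellular qHTS used chicken DT40 cells lacking endogenous Tdp1 but carrying stably transfected human TDP1. Compounds were applied without camptothecin, and cell growth kinetics were judged by ATP-dependent luminescence after ≥48 hr.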
SW480 rerep = induces DNA re-replication in SW480 colon adenocarcinoma cells. AID 624297. 340,000 compounds, 1.8% hits. Potency, µM (highest dose often 46.1 µM), inactives show at the top dose re-replication activation, hits mostly activators. SW480 DNA re-replication, Hoechst DNA content imaging, 48 h; note: potency is the fitted concentration of half-maximal effect; % of control where 0% means no effect; nearly all actives have a fitted effect of over 55% in size
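Hoechst fluorescence of nuclei (405 nm excitation, 500-530 nm emission) measured by plate-scanning imager after 48 hr compound exposure at 37 C; re-replication scored as increased number of nuclei with elevated intensity.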
IL-1B inflam inh = inflammasome signaling inhibition, IL-1 beta readout | THP-1 LPS/ATP IL-1B secretion, AlphaLISA, 16 h; stronger effect = lower value | activity change, % at 57.5 µM | 360,000 compounds, 4.7% hits | AID 743279; in the data active = activity change below about -50%; inconclusive = mostly about -30% to -49%; note: % is set by controls: 0 for no effect and ±100 for the full control effect
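THP-1 cells pretreated 1 hr with compounds (up to 57.5 uM final), then stimulated with LPS (250 ng/mL final) plus ATP (1.25 mM final); secreted IL-1B measured by AlphaLISA after 16 hr, decreased signal indicating inhibition.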
DT40 TDP1 CPT = growth inhibition of DT40 Tdp1-/-;hTDP1 cells with camptothecin (screen for TDP1 inhibitors). Potency, µM (top dose mostly 46.2 µM), inactives show at the highest dose activity change, negative = growth inhibition, most hits filed as inhibitors. 420,000 compounds, 12% hits. AID 686979. chicken DT40 Tdp1-/-;hTDP1 cells + 20 nM CPT, ATP luminescence, 48 h; note: potency is the fitted concentration of half-maximal effect; % is set by controls: 0 for no effect and ±100 for the full control effect; nearly all actives have a fitted effect of over 55% in size
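Cell growth measured by CellTiter-Glo luminescence after a minimum 48 h, 37 C compound exposure with 20 nM CPT in Tdp1-knockout DT40 cells stably expressing hTDP1, seeded 400/well; qHTS titration format.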
The depositor's hits bear a star; i = inactive; ? = inconclusive; / = no result given; ! = not active in a repeat; [ ] = another dose, or the depositor's remark. Unless noted, calls come from the whole dose curve; as a rule, active = well fitted curve in the direction sought with a large enough effect; inconclusive = small, poorly fitted or top-dose-only effect, or another doubt; inactive = no such curve, though single readings can be large; an effect the other way counts as inactive or inconclusive.

SMILES	BCR signal inh	MCF10A rereplic	DT40 TDP1 no CPT	SW480 rerep	IL-1B inflam inh	DT40 TDP1 CPT
CCC1CN(CC(=O)NC(C)c2c(C)nn(C)c2C)Cc2cc(OC)ccc2O1 (configuration not stated)	/	/	-2%	/	/	-4%[9.04 µM]
COc1ccccc1CNC(=O)Cn1ncn2c(cc3sccc32)c1=O	/	/	-15%	/	/	6%
Cc1c2cnn(-c3ccccc3)c(=O)c2c(C)n1CC(=O)N1CCN(c2cccc(Cl)c2)CC1	/	/	13µM*	/	/	18µM*
CC(C)c1ccc(/C=C/C(=O)n2nnc3ccccc32)cc1	/	?	?	?	-9	16µM*
CC(C)N(C(=O)COC(=O)CCC(=O)c1cccs1)c1ccccc1	1%	2%	25%	-16%	-1	4%
COc1ccc(NS(=O)(=O)c2cc(C(=O)N3CCN(C(C)=O)CC3)ccc2Cl)cc1	0%	4%	-1%	-19%	-9	-19%
COCC(=O)Nc1cc(C(=O)N[C@H]2CCCCNC2=O)c2c(c1)nc(-c1ccncc1)n2C	/	/	-14%	/	/	13%[9.04 µM]
COc1ccc(OC)c(Nc2ncnc3c2cnn3-c2cccc(C)c2)c1	?	?	4.6µM*	7.3µM*	6	5.2µM*
O=S(Cc1ccccc1)Cc1ccccc1	/	-2%	-2%	-2%	8	7%
O=[N+]([O-])c1ccc(-c2nc3ccc([N+](=O)[O-])cc3[nH]2)cc1	-4%	?	9.2µM*	-5%[9.22 µM]	-91*	13µM*
O=c1c2cn[nH]c2nc(SCc2c(F)cccc2F)n1-c1ccc(Cl)cc1	?	?	?	15%	-74*	?
CCCCC1CCC(C(=O)N(CCCC)c2c(N)n(CCCC)c(=O)[nH]c2=O)CC1 (configuration not stated)	1%	?	21µM*	-3%	i	12µM*
CCCn1nc(NC(=O)c2ccco2)c2cc3ccc(C)cc3nc21	0%	?	?	13µM*	-12	-27%
CCC(C)NC(=O)c1ccc(NC(=O)CC2SC(N3CCCC3)=NC2=O)cc1 (configuration not stated)	-3%	6%	-5%	-1%	14	1%
COC(=O)c1ccc(C)c(NS(=O)(=O)c2ccc3c(c2)OCCO3)c1	?	0%	0.92µM*	-2%	42	0.92µM*
COc1ccccc1-c1cnn2c(NC3CCCC3)cc(C)nc12	-1%	16µM*	21µM*	28%	-21	29µM*
COC(=O)c1ccc(OC)cc1OCC(=O)N1CCN(c2ccc(F)cc2)CC1	4%	8%	-16%	-3%	17	-9%
COc1ccc(NC(=S)NNC(=O)C2CC2c2ccc(C)cc2)cc1 (configuration not stated)	-4%	?	-16%	18µM*	0	3%
COc1ccc(CCNC(=O)c2ccc(CS(=O)(=O)c3ccc(C)cc3)o2)cc1OC	0%	26%	15µM*!	-4%	3	?
COc1ccc(Nc2c(CC(C)C)nc3nc(C)cc(C)n23)cc1	/	/	?	/	27	?
COC(=O)c1cn(-c2ccccc2)c(=O)c2ccccc12	1%	-3%	-1%	-2%	-9	-12%
CCOc1ccccc1CN1CCC(n2nccc2NC(=O)C2CCCC2)CC1	?	1%	-1%	-4%	-9	-1%
CC(C)N(Cc1nc(-c2ccc(Cl)cc2)no1)C(=O)C(c1ccccc1)c1ccccc1	0%	13%	?	24%	-11	?
Cc1cccnc1C(NC(=O)C1CCN(CCCc2ccccc2)CC1)c1ccc(F)cc1 (configuration not stated)	/	/	23µM*	/	10	?
Oc1ccc(O)c(/C(=N/Nc2ccccc2)c2ccccc2)c1	1%	/	/	/	/	/
SMILES	BCR signal inh	MCF10A rereplic	DT40 TDP1 no CPT	SW480 rerep	IL-1B inflam inh	DT40 TDP1 CPT
CCOc1ccc(OCC)c(NC(=O)CN(C)S(=O)(=O)c2ccc3nc(C)sc3c2)c1	-1%	21µM*	?	-1%	-50*	?
Cc1ccc(NC(=O)C2CCN(S(=O)(=O)c3ccc4c(c3)NC(=O)C(C)S4)CC2)c(Cl)c1 (configuration not stated)	7%	-7%	21µM*	?	?	13µM*
O=C(O)c1ccc(N2C(=O)CC(N3CCN(c4cccc(Cl)c4)CC3)C2=O)cc1 (configuration not stated)	4%	0%	3.3µM*	-14%	18	-27%
Cc1noc2ncnc(N3CCN(c4cccc(C(F)(F)F)c4)CC3)c12	/	/	8.2µM*	/	/	12µM*
CCOC(=O)c1ccccc1NC(=O)Cn1c(=O)n(CCC(=O)N2CCc3ccccc3C2)c(=O)c2ccccc21	/	/	8.2µM*	/	/	21µM*
Cn1c(=O)c(-c2cccs2)nc2cncnc21	/	/	-21%	/	/	21%
O=C(O)c1cccc(N/N=C/c2sc(N3CCOCC3)nc2-c2ccccc2)c1	?	?	9%	?	-1	0%
Cc1cc(C)cc(NC(=O)COC(=O)COc2ccc(N(C)S(=O)(=O)c3cccs3)cc2)c1	0%	1%	-2%	-7%	3	6%
C=CCn1c(CNS(=O)(=O)c2ccc(Br)cc2)n[nH]c1=S	2%	2%	?	-13%	28	?
O=S(=O)(c1ccc(F)c(F)c1)N1CCN(S(=O)(=O)c2cccs2)CC1	3%	-4%	-1%	-23%	i	10%
CCN(CC)S(=O)(=O)c1ccc2c(c1)C(=NO)c1cc(S(=O)(=O)N(CC)CC)ccc1-2	22%	8.2µM*	2.3µM*	?	-23	2.3µM*
CNC(=O)c1cc(NC(=O)CCn2nc(-c3ccc(C)cc3)c3ccccc3c2=O)ccc1OC	?	12%	?	-10%	-50*	?
O=C(CN1C(=O)CCSc2ccc(S(=O)(=O)N3CCCC3)cc21)Nc1cccc(Cl)c1	/	/	?	/	/	23µM*
COC(=O)c1c(NC(=O)/C=C/c2ccc(OC)c(OC)c2)sc2c1CCC2	/	/	9.2µM*	/	/	?
CC(C)S(=O)(=O)NC(=O)C1(C)CCN1C(=O)Cc1ccccc1 (configuration not stated)	/	/	-11%	/	12	7%
COc1cc2sc3cc(NCC[C@@H]4CCCN4C)ccc3c(=O)c2cc1OC	1%	?	?	?	-60*	?
COC(=O)c1ccccc1S(=O)(=O)N1CCC(c2nc3ccccc3o2)CC1	-2%	9%	?	-6%	-14	-20%
